PfHsp40 yeast: restores yeast growth despite PfHsp40 toxicity; growth rescue, % at 12.5 µM; S. cerevisiae expressing PfHsp40, growth rescue, ATP luminescence; hit rate 0.68% among 340,000; in the data active means growth rescue above about 28%, passing the limit was not always enough; inconclusive means no clear call, values can overlap the other calls;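 further: yeast W303a lacking pdr1 and pdr3 grown in galactose medium; growth measured after three days at 30 °C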
PrP 5UTR inh: inhibition of PrP 5' UTR reporter expression; cell-based PrP 5' UTR mRNA reporter, plate reader; inhibition, % (no concentration beside the values); hit rate 0.35% among 340,000; in the data active means inhibition above about 52%; further: 0 = median of the neutral control wells
SARS 3CLpro inh: SARS-CoV 3CLpro protease inhibition. P0C6X7. recombinant SARS-CoV 3CLpro, quenched FRET peptide cleavage. inhibition, % at 6 µM. hit rate 0.14% among 290,000. AID 1706; in the data active means inhibition above about 12%
SSB-PriA inh: K. pneumoniae PriA-SSBct interaction inhibition | inhibition, % at 33 µM | AlphaScreen SSBct-PriA binding, biotinylated peptide | AID 1272365 | hit rate 0.6% among 430,000; in the data active means inhibition mostly above about 37%, no sharp cut-off; inactive means mostly below about 20%;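 further: plate controls were negative control peptide for no effect and reference peptide for full effect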
BH1578 lux ind: quorum light induction in luxS cqsA deficient V. cholerae; V. cholerae BH1578 lux reporter, luminescence, 6 h; activation, % at 18.7 µM; hit rate 0.16% among 350,000; in the data active means activation mostly above about 9.7%, no sharp cut-off; inconclusive means no clear call, values can overlap the other calls; inactive means mostly below about 3.7%
PrPC surface inh: inhibitors of human cell surface prion protein PrPC | inhibition, % at 13.8 µM | P04156 | hit rate 0.43% among 370,000 | AID 720596 | TR-FRET read-out; in the data active means inhibition above about 24%; further: 0% = median of the test wells and 100% = reference compound wells
An asterisk follows results filed as active; i = inactive; ? = inconclusive; / = no result shown; ! = not confirmed by another sample. Rows were chosen to be rich in hits. Some 1.6% of all compounds tested hit in one or more screens of this group.

SMILES	PfHsp40 yeast	PrP 5UTR inh	SARS 3CLpro inh	SSB-PriA inh	BH1578 lux ind	PrPC surface inh
COc1ccc(S(=O)(=O)Nc2nc(CC(=O)NCC3CCCCC3)cs2)cc1	/	/	/	7	/	/
C=C(C)COc1ccc(-c2[nH]ncc2-c2ccc(Br)cc2)c(O)c1	309*	-21	3	-5	i	3
CCCNC(=S)N1CCN(c2nc(C)nc3sc4c(c23)CCCC4)CC1	32*	-21	0	-3	0	-3
Cc1cc2cc(CNC(=S)NC3CCCCC3)ccc2n1C	0	-10	-4	59*	0	5
CC1Cc2ccccc2N1C(=O)C1CCCN(S(=O)(=O)c2cccc3nsnc23)C1 (configuration not stated)	1	4	12*	1	2	-13
O=c1oc2c(O)c(O)cc3c(=O)oc4c(O)c(O)cc1c4c23	152*	-12	-5	-3	-1	/
COc1cccc(-n2nc(C#N)c(Cl)cc2=O)c1	52*	-14	1	-10	0	-26
Cc1cccc(C(=O)NC(=S)NNC(=O)c2ccc(Cl)cc2)c1	75*	-2	-1	-1	0	1
O=C1NC(=NN=Cc2ccccc2O)SC1Cc1ccc(F)cc1 (configuration not stated)	/	/	/	-13	/	/
O=C(O)c1ccc(N/N=C/C2=Cc3ccccc3OC2)cc1	179*	-108	4	i	i	9
CCC(=O)c1ccc(CCCCCC(=O)O)s1	-1	-5	-3	-12	i	18
CC1CN(C2CCCCC2)C(=S)NC1=O (configuration not stated)	1	-23	/	-9	39*	-7
CCC1=NN(C(=O)c2cccc(Br)c2)C(O)(c2ccc(Br)cc2)C1 (configuration not stated)	91*	-11	-2	-3	0	8
OCC1OC(n2ccc3c2ncn2ncnc32)C(O)C1O (configuration not stated)	/	/	/	/	1	-6
Cc1cc2c(SCC(=O)Nc3nccs3)ncnc2s1	/	/	/	5	/	/
C=CCn1c(=O)c(C(=O)NCCc2ccccc2)c(O)c2ccccc21	94*	6	2	-30	-2	0
Cc1nnc2ccc(N3CCN(C(=O)COc4ccc5c(c4)OCO5)CC3)nn12	/	/	/	2	/	/
O=C(N/N=C/c1c(O)n(-c2ccc(Cl)cn2)c(=O)c2ccccc12)c1ccncc1	29*	-3	-6	/	i	-9
Cc1cc2ncc(CCCNC(=O)CCc3c(F)cccc3Cl)cn2n1	/	/	/	-10	/	/
O=C1CCC(=O)N1Cc1csc(Nc2cccnc2)n1	/	/	/	-11	/	/
O=C(O)c1ccc(N/N=C/c2cccc(F)c2)cc1	3	-78	2	/	0	8
COc1ccc(N2C(=O)C3C4C=CC(C5CC45)C3C2=O)c([N+](=O)[O-])c1 (configuration not stated)	1	-23	-4	5	17*	-7
CN(C)CCCN(C(=O)c1ccc(S(=O)(=O)N2CCc3ccccc32)cc1)c1nc2c(Cl)cccc2s1	-1	-10	2	46*	i	-9
CCCn1c(SCC(=O)N2CCN(C(=O)c3ccco3)CC2)nc2ccccc2c1=O	74*	-25	4	-1	-1	-10
Oc1cccc2ccc(Nc3ccccn3)nc12	240*	17	1	103*	0	12
SMILES	PfHsp40 yeast	PrP 5UTR inh	SARS 3CLpro inh	SSB-PriA inh	BH1578 lux ind	PrPC surface inh
CCOC(=O)N1C(=O)C2(CCCCC2)N(c2ccccc2Cl)C1=S	284*	-22	6	-5	0	-4
Cc1csc(NC(=O)c2ccccc2[N+](=O)[O-])n1	1	-25	8	-4	0	-3
CC(C)(C)n1ncc2c(=O)n(NC(=O)CC3CCCCC3)cnc21	/	/	/	-5	/	/
c1ccc(Nc2nc(NCC3CCCO3)c3ccccc3n2)cc1 (configuration not stated)	-1	-16	6	11	-1	20
COc1ccc(N2CCN(Cc3cc4c(cc3Br)OCCO4)CC2)cc1	0	-18	1	35	0	-5
c1ccc(Oc2nc(-c3ccccn3)nnc2-c2ccccc2)cc1	/	/	/	103*	/	/
Nc1ccc2nn(-c3ccccc3)nc2c1	-2	-47	1	-3	0	-6
CCOC(=O)c1sc(NC(=O)CCS(=O)(=O)c2ccccc2)nc1-c1ccccc1	/	/	/	-16	/	/
CC(=NCCNC(=O)c1nc(N)n[nH]1)c1c(O)cc(C)oc1=O	/	/	/	-3	/	/
CCN(CC)C1CC(=O)N(c2cccc(Cl)c2)C1=O (configuration not stated)	79*	-8	0	-13	0	-2
CC(C)(C)OC(=O)NCCCCCNC(=O)c1[nH]cnc1C(=O)N[C@@H](CCCCNC(=O)OC(C)(C)C)C(=O)OC(C)(C)C	?	-6	3	-3	i	/
CN(C)S(=O)(=O)c1ccc(C(=O)NCCN2CCN(c3ccc(F)cc3)CC2)cc1	/	/	/	-17	/	/
Cc1ccc(C)c(NC(=S)NNC(=O)c2csc3c2CCCC3)c1	42*	-14	1	0	0	-1
COc1ccc(N=c2cc(-c3ccc(OC)cc3)oc3ccccc23)cc1	0	-19	-1	53*	0	-3
CCN(CCCNC(=O)c1[nH]c(C)c(C(C)=O)c1C)c1cccc(C)c1	0	-16	-1	40*	-7	3
COc1ccc(-c2cc(C(=O)N3CCN(c4ncccn4)CC3)c3ccccc3n2)c(OC)c1	?	-12	4	-15	0	0
CS(=O)(=O)N1CCN(C(=O)Cc2csc(NC(=O)c3ccc4c(c3)OCO4)n2)CC1	/	/	/	-16	/	/
COc1ccc(N2C(=O)C3C4C=CC(CC4)C3C2=O)c([N+](=O)[O-])c1 (configuration not stated)	1	-32	-3	-7	i	-10
Cc1cccc2nc(-c3ccco3)c(Nc3ccccc3)n12	0	-29	0	5	i	1
COc1ccccc1NC(=O)CSc1nc2c(oc3ccccc32)c(=O)n1CC1CCCO1 (configuration not stated)	/	/	/	-8	/	/
O=c1cc(-c2ccccc2)[nH]n1-c1nc2ccccc2[nH]1	0	-11	-3	69*	-1	-7
Brc1ccc(CSc2nnc(Cc3c[nH]c4ccccc34)o2)cc1	37*	-12	5	-12	i	7
CCNC(=S)Nc1cc(-c2ccc(Cl)cc2)[nH]n1	122*	-14	0	4	0	13
Cc1ccc(C2CC(=O)NC(SCC(=O)Nc3nccs3)=C2C#N)cc1 (configuration not stated)	2	-12	1	-1	25*	5
CCCN1CCCc2cc(CCNS(C)(=O)=O)ccc21	/	/	/	70*	/	/
COc1ccc(/C=C/c2ccc3cccc(O)c3n2)c(OC)c1OC	33*	-31	-2	-4	3	-21
O=c1[nH]cnc2c(-c3cccc(F)c3)csc12	/	/	/	-13	/	/
